Holding throughout (assay): DAPPL (digital affinity profiling via proximity ligation, sequencing); 10 mM Tris-HCl pH 7.5, 50 mM NaCl, 1 mM DTT, 4% glycerol, room temperature, 30 min; GST-TFs on glutathione beads, 16-mer random dsDNA library, 0.1% formaldehyde crosslink after washing; high values mean tight binding
The target of one assay is T1, FEV (Homo sapiens, UniProt Q99581 1-238).
T1 sequence: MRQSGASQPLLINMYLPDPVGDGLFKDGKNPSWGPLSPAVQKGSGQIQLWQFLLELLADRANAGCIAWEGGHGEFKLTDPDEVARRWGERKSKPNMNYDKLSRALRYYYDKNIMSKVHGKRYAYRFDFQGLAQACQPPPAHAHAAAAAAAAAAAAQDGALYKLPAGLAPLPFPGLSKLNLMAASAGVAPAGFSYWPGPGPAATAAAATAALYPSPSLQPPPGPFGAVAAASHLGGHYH
The following applies: protein: recombinant; tags: N-terminal GST; dsDNA, one strand shown. The procedure, abridged:
(§1)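 Binding signal is each hexamer's read frequency for a factor divided by its frequency in the tag-only sample. The factors were GST-fused human transcription factors from yeast, captured on glutathione beads, DNA-barcoded and pooled with that sample. Pools were incubated with 200 nmole of a random double-stranded 16-mer DNA library in Tris/NaCl/DTT/glycerol buffer at room temperature for 30 min, then washed, crosslinked with 0.1% formaldehyde, proximity-ligated with BsaI/T4 ligase (1 h, 37 °C), PCR-amplified and sequenced on an Illumina NextSeq500.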

Another assay has as its target ETV5 (Homo sapiens, UniProt P41161 1-510). The following applies: protein: recombinant; tags: N-terminal GST; dsDNA, one strand shown. In a few lines: as §1
The next assay concerns the target HSF1 (Homo sapiens, UniProt Q00613 1-529). The following applies: protein: recombinant; tags: N-terminal GST; chain copies: 3; dsDNA, one strand shown. In a few lines:
as §1

A further assay concerns the target T2, SPIC (Homo sapiens, UniProt Q8N5J4 1-248).
T2 sequence: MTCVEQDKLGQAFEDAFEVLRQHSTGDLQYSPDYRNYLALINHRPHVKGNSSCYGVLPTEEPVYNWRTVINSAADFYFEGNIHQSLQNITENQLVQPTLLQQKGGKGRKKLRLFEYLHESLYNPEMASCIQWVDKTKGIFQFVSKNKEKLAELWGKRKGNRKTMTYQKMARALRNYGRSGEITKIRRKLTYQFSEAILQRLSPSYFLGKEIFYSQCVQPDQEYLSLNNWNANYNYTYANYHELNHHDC
The following applies: protein: recombinant; tags: N-terminal GST; dsDNA, one strand shown. In a few lines: as §1

A further assay has as its target ELF4 (Homo sapiens, UniProt Q99607 1-663). The following applies: protein: recombinant; tags: N-terminal GST; dsDNA, one strand shown. In a few lines:
as §1

In a further assay the target is T3, ELK4 (Homo sapiens, UniProt P28324-2 1-405).
T3 sequence: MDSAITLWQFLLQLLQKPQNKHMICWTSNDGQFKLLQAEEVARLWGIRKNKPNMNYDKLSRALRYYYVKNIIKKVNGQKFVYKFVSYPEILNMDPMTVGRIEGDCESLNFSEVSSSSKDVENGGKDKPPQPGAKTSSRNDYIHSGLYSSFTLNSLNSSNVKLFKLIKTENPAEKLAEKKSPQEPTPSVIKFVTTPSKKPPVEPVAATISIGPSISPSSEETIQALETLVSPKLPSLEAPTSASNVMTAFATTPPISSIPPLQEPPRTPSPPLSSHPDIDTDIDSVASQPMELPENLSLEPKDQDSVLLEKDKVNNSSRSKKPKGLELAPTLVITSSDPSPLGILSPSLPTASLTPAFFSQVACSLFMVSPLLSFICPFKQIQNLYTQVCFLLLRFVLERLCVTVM
The following applies: protein: recombinant; tags: N-terminal GST; dsDNA, one strand shown. In a few lines:
as §1

The next assay deals with T4, ETV2 (Homo sapiens, UniProt O00321 1-342).
T4 sequence: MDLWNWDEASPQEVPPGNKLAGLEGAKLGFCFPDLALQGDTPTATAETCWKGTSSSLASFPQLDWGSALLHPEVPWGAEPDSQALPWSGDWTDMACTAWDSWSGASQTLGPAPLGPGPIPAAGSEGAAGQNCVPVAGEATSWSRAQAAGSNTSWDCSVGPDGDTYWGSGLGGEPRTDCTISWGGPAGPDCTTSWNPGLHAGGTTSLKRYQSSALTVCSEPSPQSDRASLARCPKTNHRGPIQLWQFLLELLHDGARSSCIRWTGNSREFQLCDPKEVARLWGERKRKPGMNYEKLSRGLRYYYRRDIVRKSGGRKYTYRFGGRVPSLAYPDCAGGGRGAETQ
The following applies: protein: recombinant; tags: N-terminal GST; dsDNA, one strand shown. In a few lines: as §1

The next assay concerns the target T5, ELF3 (Homo sapiens, UniProt P78545 1-371).
T5 sequence: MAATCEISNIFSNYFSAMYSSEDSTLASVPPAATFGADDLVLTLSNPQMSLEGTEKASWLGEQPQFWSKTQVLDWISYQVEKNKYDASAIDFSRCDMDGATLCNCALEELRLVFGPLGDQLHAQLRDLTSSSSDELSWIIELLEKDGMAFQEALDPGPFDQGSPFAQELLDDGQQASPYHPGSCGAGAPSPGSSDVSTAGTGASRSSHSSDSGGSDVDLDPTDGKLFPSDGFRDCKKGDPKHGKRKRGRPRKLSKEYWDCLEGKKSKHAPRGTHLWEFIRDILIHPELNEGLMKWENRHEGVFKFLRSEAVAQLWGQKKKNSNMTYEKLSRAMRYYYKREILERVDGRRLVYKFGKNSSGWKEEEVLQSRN
The following applies: protein: recombinant; tags: N-terminal GST; dsDNA, one strand shown. In a few lines: as §1

The target in the next assay is CRX (Homo sapiens, UniProt O43186 1-299). The following applies: protein: recombinant; tags: N-terminal GST; dsDNA, one strand shown. The procedure, abridged:
as §1

Another assay deals with ETV1 (Homo sapiens, UniProt P50549 1-477). The following applies: protein: recombinant; tags: N-terminal GST; dsDNA, one strand shown. In a few lines: as §1
ETV1, sequence (P50549 whole entry): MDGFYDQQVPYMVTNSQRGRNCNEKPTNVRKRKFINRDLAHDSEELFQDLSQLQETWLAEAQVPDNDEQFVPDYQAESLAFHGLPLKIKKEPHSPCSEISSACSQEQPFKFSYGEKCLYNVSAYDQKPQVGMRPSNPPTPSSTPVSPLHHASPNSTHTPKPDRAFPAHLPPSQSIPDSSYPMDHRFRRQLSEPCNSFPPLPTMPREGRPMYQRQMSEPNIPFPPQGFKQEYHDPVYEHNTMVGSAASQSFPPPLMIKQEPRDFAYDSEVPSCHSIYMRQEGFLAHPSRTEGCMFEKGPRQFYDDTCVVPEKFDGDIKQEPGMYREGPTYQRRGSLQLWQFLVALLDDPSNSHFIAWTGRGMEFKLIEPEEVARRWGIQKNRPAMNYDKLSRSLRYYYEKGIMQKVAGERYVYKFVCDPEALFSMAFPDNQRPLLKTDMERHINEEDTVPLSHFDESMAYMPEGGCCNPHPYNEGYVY
In another assay the target is T6, ERF (Homo sapiens, UniProt P50548 1-548).
T6 sequence: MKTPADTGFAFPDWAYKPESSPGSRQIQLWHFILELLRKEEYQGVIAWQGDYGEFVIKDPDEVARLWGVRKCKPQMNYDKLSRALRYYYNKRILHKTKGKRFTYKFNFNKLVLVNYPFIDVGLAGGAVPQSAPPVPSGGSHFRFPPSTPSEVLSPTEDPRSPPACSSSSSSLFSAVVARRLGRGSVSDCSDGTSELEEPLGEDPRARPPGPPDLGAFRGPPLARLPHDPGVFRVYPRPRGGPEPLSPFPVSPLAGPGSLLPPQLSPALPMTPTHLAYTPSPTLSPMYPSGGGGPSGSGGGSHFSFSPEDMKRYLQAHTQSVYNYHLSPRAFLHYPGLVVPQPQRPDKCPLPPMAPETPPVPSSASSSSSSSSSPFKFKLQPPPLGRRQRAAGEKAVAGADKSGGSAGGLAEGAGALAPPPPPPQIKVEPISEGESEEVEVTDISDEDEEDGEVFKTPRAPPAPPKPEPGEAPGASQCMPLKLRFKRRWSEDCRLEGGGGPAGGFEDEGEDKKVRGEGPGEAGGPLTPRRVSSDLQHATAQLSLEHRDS
The following applies: protein: recombinant; tags: N-terminal GST; dsDNA, one strand shown. The procedure, abridged: as §1

Another assay concerns the target T7, ETV3L (Homo sapiens, UniProt Q6ZN32 1-361).
T7 sequence: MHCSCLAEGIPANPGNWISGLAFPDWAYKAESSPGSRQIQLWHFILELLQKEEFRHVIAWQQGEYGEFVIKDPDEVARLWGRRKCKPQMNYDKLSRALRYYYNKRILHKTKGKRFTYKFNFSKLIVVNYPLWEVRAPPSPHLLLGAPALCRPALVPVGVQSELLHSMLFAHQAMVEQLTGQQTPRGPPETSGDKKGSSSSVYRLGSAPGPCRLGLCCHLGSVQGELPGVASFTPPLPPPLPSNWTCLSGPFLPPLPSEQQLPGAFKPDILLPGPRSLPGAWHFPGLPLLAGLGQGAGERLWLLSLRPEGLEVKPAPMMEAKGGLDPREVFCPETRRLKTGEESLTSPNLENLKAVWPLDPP
The following applies: protein: recombinant; tags: N-terminal GST; dsDNA, one strand shown. In a few lines:
as §1

The target of the next assay is T8, ETS2 (Homo sapiens, UniProt P15036 1-469).
T8 sequence: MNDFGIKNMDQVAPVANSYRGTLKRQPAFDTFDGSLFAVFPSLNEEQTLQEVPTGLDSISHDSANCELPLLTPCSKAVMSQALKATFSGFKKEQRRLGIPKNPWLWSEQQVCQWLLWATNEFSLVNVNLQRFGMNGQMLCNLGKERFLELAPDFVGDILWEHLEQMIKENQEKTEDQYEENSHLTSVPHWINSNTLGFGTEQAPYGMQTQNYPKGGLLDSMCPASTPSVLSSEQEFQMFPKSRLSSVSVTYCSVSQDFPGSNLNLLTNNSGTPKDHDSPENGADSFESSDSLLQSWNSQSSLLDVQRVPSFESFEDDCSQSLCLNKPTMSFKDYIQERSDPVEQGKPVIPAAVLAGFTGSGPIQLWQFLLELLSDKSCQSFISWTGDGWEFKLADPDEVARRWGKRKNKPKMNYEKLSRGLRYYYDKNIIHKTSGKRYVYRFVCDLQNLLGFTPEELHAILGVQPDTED
The following applies: protein: recombinant; tags: N-terminal GST; dsDNA, one strand shown. In a few lines: as §1

Another assay addresses T9, SPDEF (Homo sapiens, UniProt O95238 1-335).
T9 sequence: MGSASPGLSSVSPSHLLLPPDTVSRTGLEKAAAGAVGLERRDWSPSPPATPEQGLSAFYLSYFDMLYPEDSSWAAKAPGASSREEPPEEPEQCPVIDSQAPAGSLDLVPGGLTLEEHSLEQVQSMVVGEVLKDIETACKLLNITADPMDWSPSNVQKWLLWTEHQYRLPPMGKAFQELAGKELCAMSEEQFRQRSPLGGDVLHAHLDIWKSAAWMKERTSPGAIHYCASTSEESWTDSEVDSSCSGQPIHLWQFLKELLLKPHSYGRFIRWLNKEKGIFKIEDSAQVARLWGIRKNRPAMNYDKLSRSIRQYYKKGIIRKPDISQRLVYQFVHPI
The following applies: protein: recombinant; tags: N-terminal GST; dsDNA, one strand shown. In a few lines:
as §1

Another assay deals with T10, ETV7 (Homo sapiens, UniProt Q9Y603 1-341).
T10 sequence: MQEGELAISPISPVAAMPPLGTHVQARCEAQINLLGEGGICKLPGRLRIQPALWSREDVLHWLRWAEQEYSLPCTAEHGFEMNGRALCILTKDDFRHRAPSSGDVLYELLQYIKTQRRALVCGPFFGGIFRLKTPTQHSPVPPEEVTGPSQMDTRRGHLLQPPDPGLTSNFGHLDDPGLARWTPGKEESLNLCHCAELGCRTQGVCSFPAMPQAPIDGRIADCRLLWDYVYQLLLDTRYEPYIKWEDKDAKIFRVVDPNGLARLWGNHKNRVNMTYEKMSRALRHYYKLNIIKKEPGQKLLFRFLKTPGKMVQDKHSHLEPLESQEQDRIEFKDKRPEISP
The following applies: protein: recombinant; tags: N-terminal GST; dsDNA, one strand shown. The procedure, abridged: as §1

In another assay the target is T11, ELF5 (Homo sapiens, UniProt Q9UKW6-2 1-255).
T11 sequence: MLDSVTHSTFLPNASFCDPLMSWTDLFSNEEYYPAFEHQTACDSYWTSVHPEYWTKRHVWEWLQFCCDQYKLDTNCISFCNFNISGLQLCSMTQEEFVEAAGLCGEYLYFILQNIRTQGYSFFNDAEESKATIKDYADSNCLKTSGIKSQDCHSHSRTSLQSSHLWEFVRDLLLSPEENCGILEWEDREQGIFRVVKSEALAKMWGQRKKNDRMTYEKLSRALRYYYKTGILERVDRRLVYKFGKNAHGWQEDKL
The following applies: protein: recombinant; tags: N-terminal GST; dsDNA, one strand shown. In a few lines:
as §1

The target of a further assay is T12, ETV3 (Homo sapiens, UniProt P41162-2 1-143).
T12 sequence: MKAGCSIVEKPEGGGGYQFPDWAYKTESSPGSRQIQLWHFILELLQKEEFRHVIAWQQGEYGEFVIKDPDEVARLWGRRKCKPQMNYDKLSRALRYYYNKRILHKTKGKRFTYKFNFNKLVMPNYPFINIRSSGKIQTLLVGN
The following applies: protein: recombinant; tags: N-terminal GST; dsDNA, one strand shown. In a few lines:
as §1

The target in the next assay is ETV6 (Homo sapiens, UniProt P41212 1-452). The following applies: protein: recombinant; tags: N-terminal GST; dsDNA, one strand shown. In a few lines:
as §1

The results in this text go back to paper PMC7862700, “An all-to-all approach to the identification of sequence-specific readers for epigenetic DNA modifications on cytosine”.

ELF4, sequence (Q99607 whole entry): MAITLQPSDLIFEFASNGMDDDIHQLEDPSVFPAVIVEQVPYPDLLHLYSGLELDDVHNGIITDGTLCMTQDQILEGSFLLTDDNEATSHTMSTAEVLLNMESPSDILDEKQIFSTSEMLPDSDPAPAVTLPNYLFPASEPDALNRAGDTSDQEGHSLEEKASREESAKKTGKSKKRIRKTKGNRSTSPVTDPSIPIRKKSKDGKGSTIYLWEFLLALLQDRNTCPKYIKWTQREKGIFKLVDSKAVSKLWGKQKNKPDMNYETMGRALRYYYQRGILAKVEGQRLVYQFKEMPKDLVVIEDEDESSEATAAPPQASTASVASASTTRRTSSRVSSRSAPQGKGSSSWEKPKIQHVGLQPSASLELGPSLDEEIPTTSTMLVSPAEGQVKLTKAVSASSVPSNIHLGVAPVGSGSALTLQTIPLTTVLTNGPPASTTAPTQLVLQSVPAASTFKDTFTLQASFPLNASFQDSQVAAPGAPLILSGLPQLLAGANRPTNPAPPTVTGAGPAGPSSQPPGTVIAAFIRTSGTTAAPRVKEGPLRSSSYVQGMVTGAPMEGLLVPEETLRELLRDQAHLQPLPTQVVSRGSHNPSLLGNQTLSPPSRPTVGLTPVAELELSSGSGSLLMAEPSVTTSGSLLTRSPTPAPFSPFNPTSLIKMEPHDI
ETV6, sequence (P41212 whole entry): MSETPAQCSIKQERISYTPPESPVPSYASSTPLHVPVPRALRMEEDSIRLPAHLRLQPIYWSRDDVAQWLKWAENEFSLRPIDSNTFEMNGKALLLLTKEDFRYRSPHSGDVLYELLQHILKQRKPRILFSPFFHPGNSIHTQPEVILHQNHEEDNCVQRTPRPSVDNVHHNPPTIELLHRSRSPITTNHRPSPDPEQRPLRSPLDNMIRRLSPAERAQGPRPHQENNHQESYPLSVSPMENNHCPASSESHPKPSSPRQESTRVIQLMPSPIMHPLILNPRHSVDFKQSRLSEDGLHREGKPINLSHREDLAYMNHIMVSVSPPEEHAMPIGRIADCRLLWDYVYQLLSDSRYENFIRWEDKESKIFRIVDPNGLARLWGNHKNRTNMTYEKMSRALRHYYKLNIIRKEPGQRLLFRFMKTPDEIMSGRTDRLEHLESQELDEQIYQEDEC
HSF1, sequence (Q00613 whole entry): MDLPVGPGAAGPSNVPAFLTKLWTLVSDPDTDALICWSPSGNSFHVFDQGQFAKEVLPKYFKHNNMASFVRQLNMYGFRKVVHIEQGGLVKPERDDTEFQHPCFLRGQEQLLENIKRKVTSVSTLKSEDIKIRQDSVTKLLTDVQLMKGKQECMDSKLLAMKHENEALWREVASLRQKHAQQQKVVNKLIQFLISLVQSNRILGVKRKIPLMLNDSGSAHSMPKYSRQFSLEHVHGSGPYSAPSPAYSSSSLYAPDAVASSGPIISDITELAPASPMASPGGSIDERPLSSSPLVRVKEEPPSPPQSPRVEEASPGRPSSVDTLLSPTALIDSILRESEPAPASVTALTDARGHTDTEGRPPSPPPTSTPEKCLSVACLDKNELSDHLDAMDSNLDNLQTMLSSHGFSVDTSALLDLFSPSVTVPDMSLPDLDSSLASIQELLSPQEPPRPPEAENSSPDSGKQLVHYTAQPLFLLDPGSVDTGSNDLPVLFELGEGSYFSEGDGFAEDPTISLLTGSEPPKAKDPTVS
ETV5, sequence (P41161 whole entry): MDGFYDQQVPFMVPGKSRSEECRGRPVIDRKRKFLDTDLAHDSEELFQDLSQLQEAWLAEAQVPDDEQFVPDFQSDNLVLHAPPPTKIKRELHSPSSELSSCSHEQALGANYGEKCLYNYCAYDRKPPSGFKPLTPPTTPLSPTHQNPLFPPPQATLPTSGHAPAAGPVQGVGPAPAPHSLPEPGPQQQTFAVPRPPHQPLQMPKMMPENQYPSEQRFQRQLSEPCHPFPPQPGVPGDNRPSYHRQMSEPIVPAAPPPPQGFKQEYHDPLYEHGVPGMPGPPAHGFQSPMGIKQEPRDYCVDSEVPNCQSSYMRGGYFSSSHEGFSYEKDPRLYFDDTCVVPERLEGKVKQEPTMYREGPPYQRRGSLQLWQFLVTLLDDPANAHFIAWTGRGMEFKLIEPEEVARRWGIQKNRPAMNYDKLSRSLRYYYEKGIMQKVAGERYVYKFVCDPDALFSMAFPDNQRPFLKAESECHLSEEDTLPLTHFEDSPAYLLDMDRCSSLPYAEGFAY
CRX, sequence (O43186 whole entry): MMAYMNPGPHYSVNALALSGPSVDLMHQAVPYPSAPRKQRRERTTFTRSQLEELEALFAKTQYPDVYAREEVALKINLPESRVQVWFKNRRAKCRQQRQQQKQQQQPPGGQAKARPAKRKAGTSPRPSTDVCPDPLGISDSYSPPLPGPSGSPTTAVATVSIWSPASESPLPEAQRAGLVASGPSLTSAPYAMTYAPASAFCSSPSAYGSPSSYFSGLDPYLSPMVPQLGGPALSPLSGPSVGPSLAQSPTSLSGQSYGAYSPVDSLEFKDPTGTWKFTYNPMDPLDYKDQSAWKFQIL

For ATCTCT, the binding signal with FEV is 1.29 fold enrichment (6-mer frequency, TF over GST control); with ETV5, 1.29 fold enrichment (6-mer frequency, TF over GST control); with HSF1 it was 1.63 fold enrichment (6-mer frequency, TF over GST control); in the assay with SPIC, 1.45 fold enrichment (6-mer frequency, TF over GST control); with ELF4, 1.26 fold enrichment (6-mer frequency, TF over GST control); with ELK4, 1.44 fold enrichment (6-mer frequency, TF over GST control). In addition, the binding signal with ETV2 was 1.33 fold enrichment (6-mer frequency, TF over GST control); in the assay with ELF3 it was 1.26 fold enrichment (6-mer frequency, TF over GST control); with CRX it was 1.85 fold enrichment (6-mer frequency, TF over GST control); with ETV1, 1.23 fold enrichment (6-mer frequency, TF over GST control); with ERF it was 1.38 fold enrichment (6-mer frequency, TF over GST control); with ETV3L, 1.27 fold enrichment (6-mer frequency, TF over GST control). Further, the binding signal with ETS2 is 1.29 fold enrichment (6-mer frequency, TF over GST control); with SPDEF, 1.18 fold enrichment (6-mer frequency, TF over GST control); with ETV7, 1.14 fold enrichment (6-mer frequency, TF over GST control); with ELF5, 1.25 fold enrichment (6-mer frequency, TF over GST control); with ETV3 it was 1.25 fold enrichment (6-mer frequency, TF over GST control); with ETV6, 1.27 fold enrichment (6-mer frequency, TF over GST control).
